Cycloheximide cs: affects cycloheximide protein synthesis inhibition readout, counter-screen. max response, %. 300,000 compounds, 12% hits. cell reporter, cycloheximide protein synthesis inhibition counterscreen; in the data active means max response mostly above about 13%, no sharp cut-off; inactive means mostly below about 14%; further: read at 38.3 µM for the half of the compounds with a filed dose; 0% is about no effect
LmPK inh: inhibitors of Leishmania mexicana pyruvate kinase. AID 1721. Potency, µM (series often up to 57.5 µM), inactives show top-dose activity change, negative = inhibition, actives largely listed as inhibitors. 290,000 compounds, 0.37% hits. Q27686. purified LmPK, Kinase-Glo ATP luminescence, 1 h; active means well fitted curve in the direction sought with a large enough effect; inconclusive means small, poorly fitted or top-dose-only effect, or another doubt; inactive means no such curve, though single readings can be large; an effect the other way counts as inactive or inconclusive; further: potency means the concentration at half of the fitted maximal effect; on the % scale 0 is the no-effect control and ±100 the full control effect
Target sequence (Q27686 whole entry, looked up): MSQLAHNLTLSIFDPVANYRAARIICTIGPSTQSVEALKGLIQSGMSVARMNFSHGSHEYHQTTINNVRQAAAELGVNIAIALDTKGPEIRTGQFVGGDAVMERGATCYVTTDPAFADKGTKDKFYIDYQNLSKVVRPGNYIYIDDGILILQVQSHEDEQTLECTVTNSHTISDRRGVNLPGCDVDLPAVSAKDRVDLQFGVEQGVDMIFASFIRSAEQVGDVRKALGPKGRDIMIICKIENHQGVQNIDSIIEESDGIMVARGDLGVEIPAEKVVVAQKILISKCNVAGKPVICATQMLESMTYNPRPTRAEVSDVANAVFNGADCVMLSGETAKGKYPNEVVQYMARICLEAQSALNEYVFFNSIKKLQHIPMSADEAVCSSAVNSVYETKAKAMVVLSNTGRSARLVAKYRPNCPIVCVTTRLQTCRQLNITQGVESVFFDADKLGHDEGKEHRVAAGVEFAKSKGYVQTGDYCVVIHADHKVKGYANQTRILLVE
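0.1 nM LmPK, 0.5 mM PEP, 0.1 mM ADP; 50 mM imidazole pH 7.2, 7 mM MgCl2, 50 mM KCl; 1 h RT. Kinase-Glo luminescence readout, normalized to no-enzyme (full inhibition) and uninhibited wells.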
Shiga inhibitor: blocks Shiga toxin action in Vero cells | Vero cells, Shiga toxin protein synthesis inhibition reporter | inhibition, % at 38.7 µM | 290,000 compounds, 9.2% hits | AID 2315; in the data active means inhibition mostly above about 28%, no sharp cut-off; inactive means mostly below about 43%; further: 0% is about no effect
TbPYK inhibitor: inhibitors of Trypanosoma brucei pyruvate kinase; Potency, µM (doses to about 76.8 µM), without a hit: at the top dose activity, negative = inhibition, hits mostly inhibitors; 410,000 compounds, 0.12% hits; TbPYK enzyme, Kinase-Glo Plus ATP luminescence, 45 min; AID 624173; Q57TT1; active means well fitted curve in the direction sought with a large enough effect; inconclusive means small, poorly fitted or top-dose-only effect, or another doubt; inactive means no such curve, though single readings can be large; an effect the other way counts as inactive or inconclusive; further: potency means the concentration at half of the fitted maximal effect; on the % scale 0 is the no-effect control and ±100 the full control effect; nearly all actives have a fitted effect of over 50% in size
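T. brucei PYK with substrate was exposed to pin-transferred compounds across a concentration series, then started with 130 uM ADP (final). After 45 min at room temperature, Kinase-Glo Plus luminescence was read, normalized and curve-fitted.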
SARS PLpro yeast: inhibitors of SARS-CoV papain-like protease in yeast; S. cerevisiae expressing SARS-CoV PLpro, growth rescue; Potency, µM (top dose mostly 32.9 µM), for inactives: at the top dose activity, positive = growth rescue, actives largely listed as activators; 330,000 compounds, 0.19% hits; AID 485353; further: potency means the concentration at half of the fitted maximal effect; 0% is about no effect; nearly all actives have a fitted effect of over 55% in size
NS1 function inh: influenza NS1 inhibition; Potency, µM (top dose mostly 46.1 µM), inactives show at the highest dose activity, positive = more growth; 270,000 compounds, 0.4% hits; AID 2326; further: potency means the concentration at half of the fitted maximal effect; actives are rising curves; nearly all actives have a fitted effect of over 50% in size
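S. cerevisiae expressing influenza A NS1, grown in glucose, washed, then diluted 1:100 into pH 6.0 -URA galactose medium with 23 nl compound. Growth recovery read as OD600; NS1-free strain serves as control.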
Numbers without * were called inactive; ? = inconclusive; . = no result given; [ ] = another dose, or the depositor's remark. The full list was thinned out, with hits kept by preference. Unless noted, the call rests on the fitted dose curve.

SMILES | Cycloheximide cs | LmPK inh | Shiga inhibitor | TbPYK inhibitor | SARS PLpro yeast | NS1 function inh
O=c1[nH]c2ccccc2nc1-c1nnnn1Cc1ccccc1 | . | . | . | 2.7% | . | .
Cc1[nH]c2ccccc2c(=O)c1C(=O)/C=C/c1ccccc1 | -2.3 | -1.1% | -25.4 | 0.5% | -2.7% | -4.7%
COc1cccc(/C=N/c2nc3ccccc3n2C)c1O | 19.8* | ? | 33.3 | -0.1% | -0.4% | -1.0%
CSc1cc(SC)ncn1 | . | . | . | -0.8% | . | .
CCc1noc(C)c1C(=O)NCCN1C(=O)S/C(=C\c2ccc(OC)cc2)C1=O | . | . | . | -13.5% | 1.9% | .
O=c1[nH]c(-c2ccc(O)cc2)nc2scc(-c3cccs3)c12 | 79.6* | -2.8% | 107.7* | -6.9% | -1.5% | 3.0%
Cc1cc(NC(=O)C(C)SCC(=O)N(C)CC(=O)Nc2ccccc2C(F)(F)F)no1 (configuration not stated) | . | . | . | -0.2% | -0.4% | .
CC(=O)c1cnc(Nc2ccc(C)cc2)s1 | 30.3* | -1.7% | 45.4* | 2.3% | -1.5% | -5.5%
CCOc1ccccc1NC(=O)N1CCCC(c2nc3c(nnn3Cc3ccc(C)cc3)c(=O)[nH]2)C1 (configuration not stated) | -1.9 | 3.7% | 15.0 | 0.2% | -3.9% | -41.3%
COc1ccc(N2C(=O)S[C@@H]3CS(=O)(=O)C[C@@H]32)cc1 | -2.8 | 3.1% | -7.4 | -4.2% | 14.6% | 19.9%
COc1ccc(-c2nc3ccc(C)cn3c2NCc2ccc3c(c2)OCO3)cc1 | 55.3* | 1.0% | 125.0* | -0.8% | -2.8% | -4.3%
CCn1cnc2cc(NCc3cccc(OC)c3O)ccc21 | 43.7* | -21.0% | 111.7* | 4.7% | -0.5% | -5.7%
CC1CCCC(C)N1C(=O)COC(=O)c1cccs1 (configuration not stated) | . | . | . | 0.3% | 0.8% | .
Cc1cc(NC(=O)COC(=O)c2ccc([N+](=O)[O-])cc2Cl)no1 | . | . | . | 3.1% | -1.2% | .
Cc1ccc(C2CCN(C(=S)NC(C)(C)C)C2)cc1 (configuration not stated) | 30.9* | 1.2% | 76.4* | -4.0% | 8.0% | .
COc1ccccc1NC(=O)NNC(=O)c1cc2ccccc2cc1O | 26.1* | -4.2% | 101.1* | -12.2% | 3.2% | 13.3%
O=C1CCC(/C=C/c2ccccc2)=NN1 | 17.2* | -14.5% | 16.9 | 2.8% | -3.5% | .
Cc1ccc(C)c(OCCn2cc(/C=C(/C#N)C(=O)NCC3CCCO3)c3ccccc32)c1 (configuration not stated) | -2.5 | 0.9% | -10.6 | -5.6% | -0.8% | 10.1%
COc1ccc2nc(NC(=S)N(C)C)sc2c1 | 46.6* | -25.1% | 68.5* | -25.2% | -17.1% | -136.4%
CCc1ccc(-n2c(=O)c3sc4ccccc4c3n(CC(=O)NC3CCCCC3)c2=O)cc1 | . | . | . | -4.1% | . | .
Cc1nc(Cl)sc1C(=O)Nc1ccc(F)cc1 | . | . | . | -0.5% | . | .
O=C(CN1C(=O)NC2(CCCCC2)C1=O)N1CCOCC1 | . | . | . | -10.9% | 1.2% | .
O=C(CCCOc1ccccc1)NCC1CCCO1 (configuration not stated) | 28.4* | 0.2% | 26.4 | 0.8% | 28.2% | 12.0%
O=C(Cn1nnc(-c2cccs2)n1)NCCc1ccccc1 | 20.0* | 0.8% | 28.5 | 1.4% | -2.8% | 8.1%
NC(=O)c1cc(S(=O)(=O)N2CC=C(c3ccccc3)CC2)cs1 | -3.6 | -1.8% | -6.3 | -3.0% | -0.5% | -0.7%
SMILES | Cycloheximide cs | LmPK inh | Shiga inhibitor | TbPYK inhibitor | SARS PLpro yeast | NS1 function inh
CCn1cc(C(=O)N2CCN(c3cccc(Cl)c3)CC2)c(=O)c2cc(S(=O)(=O)N3CCC(C)CC3)ccc21 | . | . | . | 3.4% | . | .
O=C(OCC1CC(c2ccccc2Cl)=NO1)c1ccc(Br)cc1 (configuration not stated) | 19.9* | 7.4% | 39.9 | -1.5% | -25.5% | -5.9%
CSc1ccc(-c2nc(CN(C)C3CCOC3)c(C)o2)cc1 (configuration not stated) | 31.2* | 0.2% | 42.2* | 0.2% | 1.5% | -5.3%
COc1ccc(-c2nn(C)c3sc(C(=O)N4CCN(c5cccc(C)c5C)CC4)cc23)cc1OC | . | . | . | -5.3% | . | .
Cc1cc(=O)[nH]c(SCC(=O)Nc2ccc3c(c2)OCCO3)n1 | -1.9 | -11.9% | -14.4 | -1.8% | 0.9% | -0.3%
CC(C)(C)c1cc(CCC(=O)NNC(=S)NC(=O)c2ccccc2)cc(C(C)(C)C)c1O | -1.0 | -2.0% | 6.6 | -30.6% | 5.01µM* | -17.9%
